SMILES strings stand for the structures. Where “and” joins values, the source holds several entries; their conditions need not be identical. Identical values can stand only once. Records with an inconclusive call do not appear. More than one record can exist for a structure, and the calls need not agree. Calls of active or inactive are those of the source. The calls were made as follows: active = hit-call score of the fitted dose curve at least 0.9, where 1 is the maximum; inconclusive = response in the unintended direction; inactive = score below 0.9.

Sequence of Cellular tumor antigen p53 (Homo sapiens) (P04637 whole entry, looked up, the tested form may be a part): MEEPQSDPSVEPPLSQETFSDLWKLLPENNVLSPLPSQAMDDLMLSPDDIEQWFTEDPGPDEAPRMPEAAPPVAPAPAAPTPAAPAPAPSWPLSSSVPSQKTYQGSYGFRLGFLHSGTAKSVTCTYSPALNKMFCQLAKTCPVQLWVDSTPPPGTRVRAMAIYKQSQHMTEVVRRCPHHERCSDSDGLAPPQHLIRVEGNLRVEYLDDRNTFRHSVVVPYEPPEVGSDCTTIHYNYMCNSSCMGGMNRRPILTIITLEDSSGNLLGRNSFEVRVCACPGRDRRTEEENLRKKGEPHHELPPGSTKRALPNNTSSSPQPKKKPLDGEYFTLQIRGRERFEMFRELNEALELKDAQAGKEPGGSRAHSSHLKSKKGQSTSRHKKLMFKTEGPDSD

The assay has as its target Cellular tumor antigen p53 (Homo sapiens) (UniProt P04637). Put plainly: TOX21_p53_BLA_p4_ratio: Tox21 HCT-116 p53 Agonism Beta-lactamase Assay, Ratio, Phase 4 (AID 2283601). From the text:
TOX21_p53_BLA_p4 is a cell-based, single-readout assay that uses HCT116, a human intestinal cell line, […] in a 1536-well plate.TOX21_p53_BLA_p4_ratio is an assay readout measuring reporter gene via receptor activity and designed using inducible reporter (beta lactamase induction) detected with GAL4 b-lactamase reporter gene. The signal is derived from the ratio of cleaved (ch2) to uncleaved (ch1)reporter gene substrate used as the measure of target activity.Data from the assay component TOX21_p53_BLA_p4_ratio was analyzed into 1 assay endpoint. This assay endpoint, TOX21_p53_BLA_p4_ratio, was analyzed in the positive analysis fitting direction relative to DMSO as the negative control and baseline of activity. Using a type of inducible reporter, gain-of-signal activity can be used to understand changes in the reporter gene as they relate to the gene TP53. Furthermore, this assay endpoint can be referred to as a primary readout, because this assay has produced multiple assay endpoints where this ratio serves a reporter gene function to understand target activity. To generalize the intended target to other relatable targets, this assay endpoint is annotated to the DNA binding intended target family, where the subfamily is tumor suppressor.
Thawing Method: Place 14 mL of pre-warmed thaw medium into a 15 mL of conical tub. Remove the vial of cells to be thawed from liquid nitrogen and thaw rapidly by placing at 37C in a water bath with gentle agitation for 1-2 minutes. Decontaminate the vial by wiping with 70% ethanol before opening in a biological safety cabinet. Transfer the vial contents drop-wise into 14 mL of thaw medium in a sterile 15-mL conical tub. Centrifuge cells at 900 rpm for 4 minutes and resuspend in thaw medium. Transfer contents to the T75 tissue culture flask containing Thaw Medium and place flask in a humidified 37C/5% CO2 incubator. Switch to growth medium at first passage.Propagation Method: Aspirate medium, rinse once in DPBS, add 0.25% Trypsin/EDTA and swirl to coat the cell evenly. Add an equal volume of Growth Medium to inactivate Trypsin after 2-3 minutes incubation at 37C. Centrifuge cells at 900 rpm for 4 minutes and resuspend in growth medium. Cell should be passage or fed at least twice a week.Assay Protocol: Harvest cells from culture in growth medium and resuspend in assay medium. 2.2 Dispense 4000 cells/5 uL/well into 1536-well black/clear bottom plates using a Multidrop dispenser. After the cells were incubated at 37C for 5 hours, 23 nL of compounds dissolved in DMSO were transferred to the assay plate by a PinTool resulting in a 217-fold dilution. Incubate the plates for 16 hours at 37C, 5% CO2. Add 1 uL of 6X LiveBLAzer FRET B/G (CCF4-AM) Substrate Mixture to each well using a BioRAPTR dispenser and incubate the plates at room temperature for 2 hours. Measure fluorescence intensity at 460 and 530 nm emission and 405 nm excitation by an Envision detector. Data is expressed as the ratio of 460nm/530nm emissions. Add 4 uL of Cell-titer Glo to each well using BioRAPTR and incubate the plates at room temperature for 2 hours. Measure fluorescence intensity by a VewLux plate reader.
For `CC(C)c1cccc(C(C)C)c1NC(=O)NS(=O)(=O)c1cc(C(C)(C)O)co1`, the result was inactive. Regarding `O=C(O)c1[nH]n(-c2ccc(S(=O)(=O)O)cc2)c(=O)c1N=Nc1ccc(S(=O)(=O)O)cc1`, the AC50 is 6.18e-05 µM (active). Turning to `C=CCc1ccc(OC)c(OC)c1`, the outcome was inactive. Still for that read-out and setting: in the case of `CN(C)C(=O)NC1(c2ccccc2)CCN(CCC[C@]2(c3ccc(Cl)c(Cl)c3)CCCN(C(=O)c3ccccc3)C2)CC1` it was “inactive”; in that of `O=C(O)CN(CC(=O)O)CC(=O)O`, “inactive”; in that of `CS(=O)(=O)c1ccc([C@@H](C[C@H]2CCC(=O)C2)C(=O)Nc2cnccn2)cc1Cl`, “inactive”. With `Cc1c(C)c2c(c(C)c1O)CCC(C)(COc1ccc(CC3SC(=O)NC3=O)cc1)O2` (stereo not given), the AC50 is 76 µM (active) and 35.5 µM (active). Regarding `c1ccc2occc2c1`, the outcome was inactive. On the same count and under the same terms, in the case of `CC1(C)C(=O)NC(=O)N1CO` it was “inactive”. Consider `CCc1cc(C2=C(C(=O)O)N(c3ccccc3C(F)(F)F)S(=O)(=O)c3ccccc32)cc2c1OCO2`, for which the AC50 was 75.1 µM (active). As to `Nc1nc(Cl)nc2c1ncn2[C@H]1C[C@H](O)[C@@H](CO)O1`, the AC50 is 244 nM (active) and 886 nM (active).

In the case of `COC(=O)[C@H]1[C@H]2C[C@@H]3c4[nH]c5cc(OC)ccc5c4CCN3C[C@H]2C[C@@H](OC(=O)c2cc(OC)c(OC)c(OC)c2)[C@@H]1OC`, the result was inactive.

For `Cc1ccc(C(C)(C)C)c(O)c1`, the AC50 was 69 µM (active) and the result was inactive.

On to `COc1ccc(OC(F)(F)F)cc1CN[C@H]1CCCN[C@H]1c1ccccc1`, for which the AC50 is 82.3 µM (active). Turning to `CCCCCCCCCCCCCCOS(=O)(=O)O`, the AC50 was 78.4 µM (active). Regarding `O=C1c2c(O)cccc2Cc2cccc(O)c21`, the result was inactive. Still for that read-out and setting: in the case of `CC(=O)S[C@H](C(=O)N[C@H]1Cc2ccccc2[C@H]2CCC[C@@H](C(=O)O)N2C1=O)C(C)C` it was “inactive”. For the compound `CCCCCCCC(=O)OC`, the result was inactive. Take `CCCCCCC(CCCCCCCCCCC(=O)OCC(COC(C)=O)OC(C)=O)OC(C)=O` (stereo not given): the outcome was inactive.

As to `CCC(C)N(C)C(=O)c1cc2ccccc2c(-c2ccccc2Cl)n1` (stereo not given), the outcome was inactive.

With `CN(C)C(=O)NC1(c2ccccc2)CCN(CC[C@@]2(c3ccc(F)c(F)c3)CN(C(=O)c3ccccc3)CCO2)CC1`, the outcome was inactive.

As to `CC1=C(C)S(=O)(=O)CCS1(=O)=O`, the outcome was inactive. On the same count and under the same terms, then `NCCOCCOCCN`, with “inactive”; and `O=C1O[C@H]([C@H](O)CO)C(O)=C1O`, with “inactive”; and `NC(=Nc1ccccc1)Nc1ccccc1`, with “inactive”. The same measure, in the same setting: then `CCOCCOCCO`, with “inactive”; and `COC(=O)CCC(=O)OC`, with “inactive”; and `CCCCC(CC)COC(=O)CCCCCCCC(=O)OCC(CC)CCCC` (stereo not given), with “inactive”.

`C=CCCCCCCCCCCCC`: the outcome was inactive. Still for that read-out and setting: then `S=c1[nH]c2ccccc2s1`, with “inactive”; and `CCCCc1nc2cccnc2n1Cc1ccc(-c2ccccc2-c2nnn[nH]2)cc1`, with “inactive”; and `COC(=O)CCCC(=O)OC`, with “inactive”. As to `Oc1ccc(O)cc1`, the result was inactive. Take `CN(C)CCCN(C)CCCN(C)C`: the outcome was inactive. Still for that read-out and setting: in the case of `O=[Si]=O` it was “inactive”; in that of `CCCCCCCCCC[N+](C)(C)[O-]`, “inactive”.

Turning to `CCCCC(CC)CO` (stereo not given), the outcome was inactive. On to `Oc1ccccc1O`, for which the result was inactive and the AC50 is 73.5 µM (active).

One may read the AC50 as the midpoint of the concentration-response curve, whichever way the signal moves.

The values above are taken from PubChem BioAssay (EPA / NIEHS).
